# Reference: PubChem BioAssay (NCI)
# The panel holds about 83,000 compounds, 20% with a hit somewhere; the sample as a whole holds those more often.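 Treatment: one concentration, 48 hours, 96-well format. Scoring: percent growth, with anything below 10 considered active.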 Values without a mark were called inactive. Calls of active or inactive are those of the source.
# Tested on: LOX IMVI melanoma
# Assay: NCI-60 one-dose screen, 48 h (100 = growth as untreated, 0 = no growth, -100 = all killed)
# Details: 10 µM unless noted
row,SMILES,growth
1,CS(=O)(=O)Nc1cc(-c2ccc3ncnc(Nc4ccc5c(cnn5Cc5ccccn5)c4)c3c2)cnc1Cl,71%
2,CO[C@H]1/C=C(/C)CCC[C@H](C)[C@H](O)[C@@H](C)C(=O)C(C)(C)[C@@H](O)CC(=O)O[C@@H]1/C(C)=C/c1csc(C)n1,14.3%
3,COc1ccc2nc3ccc(OC)cc3c(SCCCN)c2c1,63.1%
4,CCCCCCCCCCCCCCCC(N)c1ccccc1 (stereo not given),-100% (active)
5,CC1=C(Nc2ccc(N3CCN(C)CC3)cc2)C(=O)c2cncnc2C1=O,-13.6% (active)
6,CN(C)c1ccc(/C=C/C(=O)c2ccc(-n3cc(CN4CCN(c5cc6c(cc5F)c(=O)c(C(=O)O)cn6C5CC5)CC4)nn3)cc2)cc1,20.3%
7,CCN(CC)c1nc(SCc2ccccc2Cl)ncc1C,95.9%
8,CCN1CCN(Cc2cn(CC(=O)Nc3ccc4c(ccn4Cc4ccccc4)c3)nn2)CC1,103%
9,O=C(O)[C@@H]1c2ccccc2-c2ccccc2[C@H]1C(=O)O,99.3%
10,O=C1CC(N2C(=O)/C(=C/C(Cl)=C\c3ccc([N+](=O)[O-])cc3)SC2=S)C(=O)N1c1ccc(Cl)cc1 (stereo not given),-71.7% (active)
11,CCc1ccc(Oc2cn[nH]c2-c2ccc(OCCc3ccc(F)cc3)cc2O)cc1,86.8%
12,CC1(C)CCC(S(=O)(=O)c2ccc3c(c2)/C(=N\O)c2cc(S(=O)(=O)N4CCC(O)(c5cccc(C(F)(F)F)c5)CC4)ccc2-3)CC1,-86.1% (active)
13,Cc1cc(Cl)ccc1Nc1nc(C(F)(F)F)ccc1C(=O)N/N=C/c1ccc([N+](=O)[O-])cc1,7.3% (active)
14,CCOC(=O)c1[nH]c(=O)c2c(C)nc(-c3ccccc3)cc2c1O,112%
15,Oc1ccc(CN2CCC(N3CCCCC3)CC2)c2cccnc12,17.8%
16,COc1cccc([C@H]2c3[nH]c4ccccc4c3C[C@H]3C(=O)N(CCCCCCC(=O)NO)CC(=O)N23)c1,49.4%
17,C=CC(=O)NCc1ccc(Nc2nccc(-c3ccc(N4CCCC4)c(C#N)c3)n2)cc1,47.2%
18,CC1=C(C(=O)OC(C)C)C(c2ccc3c(c2)OCO3)NC(=S)N1 (stereo not given),97.3%
19,CCOC(=O)Cn1c(O)c(N=Nc2ccc(S(N)(=O)=O)cc2)c2cc(Br)ccc21,86%
20,O=C(Cn1c2c(c3ccccc31)CCCC2)Nc1ccc(-c2nc3ccccc3s2)cc1,79.9%

row,SMILES,growth
1,COC(C(=O)[C@@H](O)[C@@H](C)O)[C@@H]1Cc2cc3cc(O[C@H]4C[C@@H](O[C@H]5C[C@@H](O)[C@H](O)C(C)O5)[C@H](O)C(C)O4)c(C)c(O)c3c(O)c2C(=O)[C@H]1O[C@H]1C[C@@H](O[C@H]2C[C@@H](O[C@H]3C[C@@H](O)[C@H](OC)C(C)O3)[C@@H](O)C(C)O2)[C@H](O)C(C)O1 (stereo not given in full),-8.28% (active)
2,CCCCCCCCn1ccc2cc(NC(=O)CN3CCN(c4nc(C)cc(Cl)n4)CC3)ccc21,99.6%
3,COc1ccc(/C=N/NC(=O)CCN2c3ccccc3Sc3ccccc32)cc1,60.9%
4,CNC(=O)c1cc(Oc2ccc3c(c2)sc2nc(-c4cc(OC)c(OC)c(OC)c4)cn23)ccn1,58%
5,CCCCCCNC(=O)Oc1ccc(/C(=C(/C)Cc2ccc(OC)cc2)c2ccc(OCCCN(C)C)cc2)cc1,-60.5% (active)
6,Cn1ccnc1C(=O)C(=O)Nc1ccc(CC(=O)Nc2ccccc2)cc1,100%
7,C=CCc1c(O)c(C(=O)/C=C/c2ccc(Cl)cc2)c(OC)c2ccoc12,34.8%
8,C=C(CNCCc1ccc(O)cc1)[C@@H]1CC[C@]2(CO)CC[C@]3(C)[C@H](CC[C@@H]4[C@@]5(C)CCC(NCCO)C(C)(C)[C@@H]5CC[C@]43C)[C@@H]12 (stereo not given in full),-84.1% (active)
9,CCOC(=O)CNP(=O)(OC[C@@H](Cc1ccccc1)NC(=O)c1cc2ccccc2s1)Oc1ccccc1 (stereo not given in full),76.2%
10,COc1ccc(OC)c(C(=O)/C=C/c2cc3c(c(OC)c2OC)OCO3)c1,47.8%
11,C=C(C)[C@@H]1CC[C@]2(C)[C@H](CC=C3[C@@H]4[C@H](C)[C@@H](C)CC[C@]4(CO)CC[C@]32C)[C@@]1(C)CCCN,-99% (active)
12,O=C1/C(=C/c2ccc(F)cc2)COc2ccc(O)cc21,22.5%
13,CN(CCn1sc(=O)n(Cc2ccccc2)c1=O)Cc1ccc2c(Cl)cc(Cl)c(O)c2n1,30.7%
14,CCN(CC)CCOc1ccc(C(=C(C)c2ccc(Cl)cc2)c2ccc(OCCN(CC)CC)cc2)cc1,-88.5% (active)
15,CC(=O)OC[C@]12CCC(C)(C)C[C@H]1[C@@]1(O)[C@H](O)C[C@@H]3[C@@]4(C)CCCNC(C)(C)[C@@H]4CC[C@@]3(C)[C@]1(C)CC2,106%
16,Cc1ccc(CNc2ccc(Cl)cc2NCc2ccc(C)c(O)c2)cc1O,2.86% (active)
17,COc1ccc(C(=O)C2C(c3ccc(OC)cc3)CN(C)C23C(=O)Nc2ccccc23)cc1 (stereo not given),93%
18,O=C(O)CCCN1C(=O)/C(=C/C(Cl)=C/c2ccccc2)SC1=S,-55.5% (active)
19,O=C1/C(=C/c2ccc(Cl)cc2)COc2ccc(O)c(O)c21,-84.8% (active)
20,COc1cc(CNC(=O)/C=C/C=C/c2ccc3c(c2)OCO3)ccc1OCc1cn(-c2ccc(C)c(C)c2)nn1,88.1%
